# Assay results taken from PubChem BioAssay (EPA / NIEHS).
# Several values for one entry are separate records, joined by “and”; a condition that tells them apart may be missing. Equal values may be shown once. Inconclusive results are not listed. The source holds several records for some structures; these can differ, active in one and inactive in another. Activity calls are given as the source filed them. The calls were made as follows, unless noted: active = hit-call score of the fitted dose curve at least 0.9, where 1 is the maximum; inactive = score below 0.9.
# How the values were obtained:
# [1] = ATG_PBREM_CIS: Attagene CIS-FACTORIAL HepG2 Assay for human Phenobarbital-responsive Enhancer Module (PBREM) (AID 2282955); details: HepG2 PBREM cis-reporter, Attagene multiplexed transcription; actives raise or lower the signal
# Summary of the method: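 HepG2 cells transiently transfected with multiple cis-regulated reporter transcription units; endogenous factor activity at the PBREM element measured as reporter mRNA 24 h after dosing, via RT-PCR and capillary electrophoresis of fluorescent fragments; bidirectional fitting versus DMSO.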
# [2] = biological target: Paired box protein Pax-6 (Homo sapiens) (UniProt P26367); assay: ATG_Pax6_CIS: Attagene CIS-FACTORIAL HepG2 Assay for human Paired Box 6 (PAX6) (AID 2282956); details: HepG2 CIS-FACTORIAL PAX6 reporter transcription, RNA readout; actives raise or lower the signal
# Paired box protein Pax-6 (Homo sapiens), sequence (P26367 whole entry, looked up): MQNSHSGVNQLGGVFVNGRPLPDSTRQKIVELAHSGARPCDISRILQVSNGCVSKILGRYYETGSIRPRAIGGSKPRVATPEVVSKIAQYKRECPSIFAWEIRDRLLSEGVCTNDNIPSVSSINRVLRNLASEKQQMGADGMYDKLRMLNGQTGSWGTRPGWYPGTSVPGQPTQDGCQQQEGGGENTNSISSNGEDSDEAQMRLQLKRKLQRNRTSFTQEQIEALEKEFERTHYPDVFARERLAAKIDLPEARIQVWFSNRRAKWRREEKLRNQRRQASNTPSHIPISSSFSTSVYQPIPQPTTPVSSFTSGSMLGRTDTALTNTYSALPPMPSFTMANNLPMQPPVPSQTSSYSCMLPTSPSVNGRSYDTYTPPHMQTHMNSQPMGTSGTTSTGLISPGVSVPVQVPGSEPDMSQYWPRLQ
# Summary of the method: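 Readout: reporter transcript fluorescence after RT-PCR and capillary electrophoresis. Cells: HepG2, transiently transfected with cis-regulated MRTUs. Exposure 24 h. Gain or loss of signal fitted bidirectionally relative to DMSO.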
# [3] = ATG_PXRE_CIS: Attagene CIS-FACTORIAL HepG2 Assay for human Pregnane X Receptor Element (PXRE) (AID 2282957); details: HepG2 Attagene CIS-FACTORIAL PXRE reporter, mRNA; actives raise or lower the signal
# Summary of the method: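 Bidirectional activity, baselined to DMSO, derived from reporter mRNA fluorescence (RT-PCR plus capillary electrophoresis) in HepG2 cells bearing cis-promoter reporter units, 24 h exposure.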
# [4] = ATG_Sox_CIS: Attagene CIS-FACTORIAL HepG2 Assay for human SRY-box transcription factor (SOX) (AID 2282960); details: HepG2 Attagene cis-factorial SOX reporter, mRNA; actives raise or lower the signal
# Summary of the method: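 HepG2 cells transiently transfected with cis-element-driven multiple reporter transcription units, dosed 24 h; reporter mRNA measured by RT-PCR, FAM labelling, HpaI digestion and capillary electrophoresis. Bidirectional fit versus DMSO baseline.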
# [5] = biological target: Transcription factor Sp1 (Homo sapiens) (UniProt P08047); assay: ATG_Sp1_CIS: Attagene CIS-FACTORIAL HepG2 Assay for human Specificity Protein 1 (Sp1) (AID 2282961); details: HepG2 Sp1 cis-reporter transcription, actives raise or lower the signal
# Transcription factor Sp1 (Homo sapiens), sequence (P08047 whole entry, looked up): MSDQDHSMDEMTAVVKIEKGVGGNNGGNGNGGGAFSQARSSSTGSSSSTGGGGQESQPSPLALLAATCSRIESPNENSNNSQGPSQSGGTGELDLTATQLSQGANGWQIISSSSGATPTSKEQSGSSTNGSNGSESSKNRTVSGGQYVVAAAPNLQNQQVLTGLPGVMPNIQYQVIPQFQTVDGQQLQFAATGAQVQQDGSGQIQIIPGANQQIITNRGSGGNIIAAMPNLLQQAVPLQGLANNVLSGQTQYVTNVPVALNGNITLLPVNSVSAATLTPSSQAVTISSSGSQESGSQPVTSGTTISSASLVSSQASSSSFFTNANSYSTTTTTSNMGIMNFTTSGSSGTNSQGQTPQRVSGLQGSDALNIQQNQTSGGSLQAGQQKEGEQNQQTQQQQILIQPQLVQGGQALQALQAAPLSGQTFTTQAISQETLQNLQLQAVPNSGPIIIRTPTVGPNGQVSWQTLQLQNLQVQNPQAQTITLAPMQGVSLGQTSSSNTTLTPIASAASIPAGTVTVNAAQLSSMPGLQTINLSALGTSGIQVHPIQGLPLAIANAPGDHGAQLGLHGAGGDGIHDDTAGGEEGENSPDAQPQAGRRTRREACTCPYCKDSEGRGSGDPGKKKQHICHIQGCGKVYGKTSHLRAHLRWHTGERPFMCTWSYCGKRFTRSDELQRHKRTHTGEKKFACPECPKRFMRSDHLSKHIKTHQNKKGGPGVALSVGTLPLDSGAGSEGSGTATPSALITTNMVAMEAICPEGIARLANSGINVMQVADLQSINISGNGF
# Summary of the method: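 HepG2 cells transiently transfected with multiple reporter transcription units driven by cis-regulatory elements; Sp1-responsive reporter mRNA measured 24 h after dosing by RT-PCR and capillary electrophoresis fluorescence, fitted bidirectionally against DMSO baseline.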
# [6] = ATG_SREBP_CIS: Attagene CIS-FACTORIAL HepG2 Assay for human Sterol Regulatory Element Binding (SREBP) (AID 2282962); details: HepG2 Attagene cis-factorial SREBP reporter, mRNA; actives raise or lower the signal
# Summary of the method: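 Readout: fluorescent reporter-transcript peaks resolved by capillary electrophoresis after RT-PCR. Cells were human HepG2 carrying transfected cis-promoter reporter constructs, dosed for 24 h. Gain or loss of signal was fitted against DMSO controls.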
# [7] = biological target: Signal transducer and activator of transcription 3 (Homo sapiens) (UniProt P40763); assay: ATG_STAT3_CIS: Attagene CIS-FACTORIAL HepG2 Assay for human Signal Transducer and Activator of Transcription 3 (STAT3) (AID 2282963); details: HepG2, Attagene cis-factorial STAT3 reporter transcription; actives raise or lower the signal
# Signal transducer and activator of transcription 3 (Homo sapiens), sequence (P40763 whole entry, looked up): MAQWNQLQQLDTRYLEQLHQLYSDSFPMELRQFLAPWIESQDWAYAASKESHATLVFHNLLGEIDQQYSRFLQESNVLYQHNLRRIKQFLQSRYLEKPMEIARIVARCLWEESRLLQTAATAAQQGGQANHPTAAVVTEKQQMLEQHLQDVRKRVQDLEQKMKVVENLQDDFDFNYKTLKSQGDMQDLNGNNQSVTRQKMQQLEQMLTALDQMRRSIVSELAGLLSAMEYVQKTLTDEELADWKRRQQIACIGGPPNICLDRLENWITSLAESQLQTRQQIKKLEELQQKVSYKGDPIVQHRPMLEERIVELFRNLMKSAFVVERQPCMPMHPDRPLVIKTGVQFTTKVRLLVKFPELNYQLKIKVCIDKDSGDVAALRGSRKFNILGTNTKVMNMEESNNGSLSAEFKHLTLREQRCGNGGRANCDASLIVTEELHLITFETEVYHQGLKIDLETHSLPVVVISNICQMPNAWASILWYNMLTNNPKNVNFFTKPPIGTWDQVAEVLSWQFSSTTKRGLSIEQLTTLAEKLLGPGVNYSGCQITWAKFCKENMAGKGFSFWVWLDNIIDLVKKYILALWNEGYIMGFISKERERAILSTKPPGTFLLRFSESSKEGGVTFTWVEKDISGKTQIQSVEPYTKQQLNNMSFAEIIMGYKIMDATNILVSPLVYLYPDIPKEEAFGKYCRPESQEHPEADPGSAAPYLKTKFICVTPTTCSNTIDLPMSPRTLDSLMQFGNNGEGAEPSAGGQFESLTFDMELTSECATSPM
# Summary of the method: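 Cis-factorial format: endogenous transcription factors in HepG2 drive transfected reporter units. After 24 h treatment, reporter RNA was reverse-transcribed, amplified, FAM-labelled and HpaI-digested before CE analysis; activity scored in both directions against DMSO.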
# [8] = ATG_TA_CIS: Attagene CIS-FACTORIAL HepG2 Assay for human TA Basal Promoter (AID 2282964); details: HepG2 Attagene CIS-factorial TA basal promoter reporter; actives raise or lower the signal
# Summary of the method: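 HepG2 cells transiently transfected with multiple reporter units under cis promoter elements, reporting endogenous transcription factor activity; this endpoint tracks the TA basal promoter as background control. Reporter mRNA after 24 h dosing measured by RT-PCR/capillary electrophoresis; bidirectional fits versus DMSO.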
# [9] = ATG_TCF_b_cat_CIS: Attagene CIS-FACTORIAL HepG2 Assay for human T-Cell-Factor with beta-catenin (TCF/b-cat) (AID 2282965); details: HepG2 TCF/beta-catenin cis-reporter transcription, actives raise or lower the signal
# Summary of the method: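 Endogenous TCF/LEF activity read as reporter transcript level via RT-PCR and capillary electrophoresis fluorescence in transfected HepG2, 24 h exposure; gain or loss of signal fitted against DMSO controls.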
# [10] = ATG_TAL_CIS: Attagene CIS-FACTORIAL HepG2 Assay for human TAL Basal Promoter (AID 2282966); details: HepG2 Attagene cis-factorial TAL promoter reporter; actives raise or lower the signal;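 also: background control endpoint measuring basal TAL promoter reporter mRNA not a specific factor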
# Summary of the method: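 Human hepatoma HepG2 cells, transfected with promoter-regulated reporter units, were treated 24 h. Reporter transcript levels, measured through RT-PCR and capillary electrophoresis, were fitted for gain or loss relative to DMSO.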
# [11] = ATG_TGFb_CIS: Attagene CIS-FACTORIAL HepG2 Assay for human Transforming Growth Factor (TGF) (AID 2282967); details: HepG2 Attagene CIS TGFb reporter, mRNA transcription; actives raise or lower the signal
# Summary of the method: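 HepG2 cells transiently transfected with cis-promoter-driven multiple reporter units measure endogenous TF activity; reporter mRNA quantified at 24 h by RT-PCR, FAM labeling, HpaI digestion and capillary electrophoresis. Bidirectional fit vs DMSO.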
# [12] = biological target: Nuclear receptor subfamily 1 group I member 3 (Homo sapiens) (UniProt Q14994); assay: ATG_CAR_TRANS: Attagene TRANS-FACTORIAL HepG2 Assay for human Constitutive Androstane Receptor (CAR) (AID 2282969; active = hit-call score of the fitted dose curve at least 0.9, where 1 is the maximum;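 also: activators raise reporter mRNA above DMSO so AC50 marks induction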); details: HepG2 Attagene TRANS-FACTORIAL CAR reporter
# Nuclear receptor subfamily 1 group I member 3 (Homo sapiens), sequence (Q14994 whole entry, looked up, the tested form may be a part): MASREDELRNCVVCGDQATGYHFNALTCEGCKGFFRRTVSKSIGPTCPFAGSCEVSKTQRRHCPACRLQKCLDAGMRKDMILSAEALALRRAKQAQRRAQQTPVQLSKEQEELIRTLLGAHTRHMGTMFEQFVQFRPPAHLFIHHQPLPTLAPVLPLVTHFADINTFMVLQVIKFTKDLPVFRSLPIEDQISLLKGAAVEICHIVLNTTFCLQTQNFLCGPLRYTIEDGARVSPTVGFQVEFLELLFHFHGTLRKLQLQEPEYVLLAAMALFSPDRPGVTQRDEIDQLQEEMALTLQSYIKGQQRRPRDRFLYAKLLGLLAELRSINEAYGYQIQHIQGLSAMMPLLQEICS
# Summary of the method: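 Signal is reporter mRNA induction relative to DMSO, measured 24 h after dosing by RT-PCR with fluorescent primer extension and capillary electrophoresis. Human HepG2 liver cells carried transiently transfected chimeric NR-Gal4/GAL4-UAS reporter constructs.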
# [13] = biological target: Estrogen receptor (Homo sapiens) (UniProt P03372); assay: ATG_ERa_TRANS: Attagene TRANS-FACTORIAL HepG2 Assay for human Estrogen Receptor alpha (ERa) (AID 2282970; active = hit-call score of the fitted dose curve at least 0.9, where 1 is the maximum); details: HepG2 Attagene TRANS ERa GAL4 reporter, mRNA
# Estrogen receptor (Homo sapiens), sequence (P03372 whole entry, looked up, the tested form may be a part): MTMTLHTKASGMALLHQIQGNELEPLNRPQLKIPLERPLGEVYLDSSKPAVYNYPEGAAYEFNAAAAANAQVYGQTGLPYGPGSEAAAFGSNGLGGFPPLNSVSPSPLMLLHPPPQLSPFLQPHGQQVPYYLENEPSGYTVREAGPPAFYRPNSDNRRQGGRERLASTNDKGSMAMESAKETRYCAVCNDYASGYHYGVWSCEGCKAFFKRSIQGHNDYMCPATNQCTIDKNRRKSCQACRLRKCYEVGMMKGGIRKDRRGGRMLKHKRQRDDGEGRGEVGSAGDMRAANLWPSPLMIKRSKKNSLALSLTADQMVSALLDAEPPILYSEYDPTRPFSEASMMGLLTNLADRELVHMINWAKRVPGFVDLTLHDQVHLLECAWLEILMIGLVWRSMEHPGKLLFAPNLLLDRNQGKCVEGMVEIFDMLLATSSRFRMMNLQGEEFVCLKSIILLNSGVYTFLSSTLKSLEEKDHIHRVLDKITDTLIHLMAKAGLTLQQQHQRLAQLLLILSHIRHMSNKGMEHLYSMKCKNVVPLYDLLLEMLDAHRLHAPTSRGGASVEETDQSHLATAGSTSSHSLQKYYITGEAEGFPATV
# Summary of the method: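 Signal derives from fluorescence of labelled reporter PCR fragments separated by capillary electrophoresis. HepG2 cells transiently carrying multiple GAL4-UAS reporter units were treated 24 hours, and induction above DMSO baseline was fitted as activity.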
# [14] = biological target: X-box-binding protein 1 (Homo sapiens) (UniProt P17861); assay: ATG_Xbp1_CIS: Attagene CIS-FACTORIAL HepG2 Assay for human X-box Binding Protein 1 (XBP1) (AID 2282972); details: HepG2 XBP1 cis-element reporter, Attagene multiplex; actives raise or lower the signal
# X-box-binding protein 1 (Homo sapiens), sequence (P17861 whole entry, looked up, the tested form may be a part): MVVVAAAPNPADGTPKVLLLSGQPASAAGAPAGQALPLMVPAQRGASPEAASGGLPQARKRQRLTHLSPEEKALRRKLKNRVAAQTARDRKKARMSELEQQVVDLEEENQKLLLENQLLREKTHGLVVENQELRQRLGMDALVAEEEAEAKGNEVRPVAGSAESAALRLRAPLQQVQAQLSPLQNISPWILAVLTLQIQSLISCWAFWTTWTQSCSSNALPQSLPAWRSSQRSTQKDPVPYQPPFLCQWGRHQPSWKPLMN
# Summary of the method: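 Read-out: fluorescent reporter mRNA fragments resolved by capillary electrophoresis after RT-PCR. Human HepG2 liver cells carried transfected cis-promoter reporter units and were exposed to chemicals for 24 hours. Gain or loss of signal fitted relative to DMSO baseline.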
# [15] = ATG_M_19_TRANS: Attagene TRANS-FACTORIAL HepG2 Assay for M19 Transcription Factor (Internal Marker) (AID 2282974; active = hit-call score of the fitted dose curve at least 0.9, where 1 is the maximum); details: HepG2 Attagene TRANS-FACTORIAL M19 internal marker reporter
# Summary of the method: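 HepG2 cells transiently transfected with multiple GAL4-UAS reporter transcription units were exposed to chemicals for 24 h. Reporter mRNA was read by RT-PCR, 6-FAM primer extension, HpaI digestion and capillary electrophoresis; gain of signal fitted relative to DMSO.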
# [16] = ATG_PPRE_CIS: Attagene CIS-FACTORIAL HepG2 Assay for human Peroxisome Proliferator-activated Response Element (PPRE) (AID 2282958); details: HepG2 PPRE cis-element reporter, Attagene transcription factor profiling; actives raise or lower the signal
# Summary of the method: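 HepG2 cells transiently transfected with multiplexed cis-element reporter units measure endogenous transcription factor activity. After 24 h compound exposure, reporter mRNA is quantified by RT-PCR, 6-FAM labeling, HpaI digestion and capillary electrophoresis; bidirectional fits are made against DMSO baseline.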
# [17] = ATG_RORE_CIS: Attagene CIS-FACTORIAL HepG2 Assay for human RAR-related Orphan Receptor Element (RORE) (AID 2282959); details: HepG2 Attagene cis-factorial RORE reporter, mRNA; actives raise or lower the signal
# Summary of the method: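 HepG2 cells transiently transfected with multiple cis-element reporter transcription units, exposed to chemical for 24 h. Reporter mRNA quantified by RT-PCR, 6-FAM primer-extension labeling, HpaI digestion and capillary electrophoresis; bidirectional fit versus DMSO baseline.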
# [18] = ATG_GAL4_TRANS: Attagene TRANS-FACTORIAL HepG2 Assay for GAL4 (Internal Marker) (AID 2282976; active = hit-call score of the fitted dose curve at least 0.9, where 1 is the maximum); details: HepG2 Attagene TRANS GAL4 internal marker reporter
# Summary of the method: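 Liver HepG2 line bearing multiplexed GAL4-UAS reporter constructs; 24 h chemical treatment. Transcripts were quantified as fluorescent fragments on capillary electrophoresis after RT-PCR and HpaI cut, with activity fitted upward from DMSO.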
# [19] = biological target: Estrogen-related receptor gamma (Homo sapiens) (UniProt P62508); assay: ATG_ERRg_TRANS: Attagene TRANS-FACTORIAL HepG2 Assay for human Estrogen-Related Receptor gamma (ERRg) (AID 2282977; active = hit-call score of the fitted dose curve at least 0.9, where 1 is the maximum;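 also: hits increase reporter signal over DMSO so potencies reflect activators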); details: HepG2 Attagene TRANS reporter, ERRg transactivation
# Estrogen-related receptor gamma (Homo sapiens), sequence (P62508 whole entry, looked up, the tested form may be a part): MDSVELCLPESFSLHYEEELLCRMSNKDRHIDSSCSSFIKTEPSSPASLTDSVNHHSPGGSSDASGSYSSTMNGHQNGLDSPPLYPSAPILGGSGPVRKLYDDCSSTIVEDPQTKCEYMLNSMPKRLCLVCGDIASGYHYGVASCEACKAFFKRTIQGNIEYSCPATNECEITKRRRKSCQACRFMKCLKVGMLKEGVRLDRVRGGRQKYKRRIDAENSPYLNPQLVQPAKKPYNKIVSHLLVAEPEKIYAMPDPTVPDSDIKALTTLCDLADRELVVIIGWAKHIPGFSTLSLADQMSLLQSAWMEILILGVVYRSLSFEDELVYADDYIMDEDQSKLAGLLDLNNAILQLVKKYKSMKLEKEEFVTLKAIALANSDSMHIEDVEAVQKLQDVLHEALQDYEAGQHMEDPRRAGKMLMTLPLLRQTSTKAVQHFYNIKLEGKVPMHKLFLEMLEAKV
# Summary of the method: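 Readout: fluorescent reporter-mRNA fragments resolved by capillary electrophoresis after RT-PCR and HpaI cut. Cells: transiently transfected HepG2 carrying GAL4-UAS reporters driven by exogenous NR-Gal4 chimeras, dosed 24 h. Activity fitted upward relative to DMSO baseline.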
# [20] = ATG_VDRE_CIS: Attagene CIS-FACTORIAL HepG2 Assay for human Vitamin D Receptor Element (VDRE) (AID 2282968); details: HepG2 VDRE cis-reporter transcription, actives raise or lower the signal
# Summary of the method: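 Measures endogenous factor activity through cis-element-driven reporter transcripts in transiently transfected HepG2. Cells are treated 24 h; reporter mRNA is quantified by RT-PCR and capillary electrophoresis; fitting is bidirectional.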
compound,measurement,setting,value
Oc1ccccc1-c1ccccc1,outcome,[1],inactive
same,AC50,[2],57.7 µM (active)
same,outcome,[2],inactive
same,AC50,[3],13.5 µM (active) and 3.11 µM (active)
same,AC50,[4],46 µM (active)
same,outcome,[4],inactive
same,AC50,[5],50 µM (active)
same,outcome,[5],inactive
same,AC50,[6],150 µM (active)
same,outcome,[6],inactive
same,outcome,[7],inactive
same,outcome,[8],inactive
same,outcome,[9],inactive
same,outcome,[10],inactive
same,AC50,[11],87.5 µM (active)
same,outcome,[11],inactive
same,outcome,[12],inactive
same,AC50,[13],31.1 µM (active) and 27.8 µM (active)
same,outcome,[14],inactive
same,outcome,[15],inactive
CO/C=C(/C(=O)OC)c1ccccc1Oc1cc(Oc2ccccc2C#N)ncn1,outcome,[1],inactive
same,outcome,[2],inactive
same,AC50,[3],526 nM (active) [middle of 6 runs]
same,outcome,[16],inactive
same,outcome,[17],inactive
same,outcome,[4],inactive
same,outcome,[5],inactive
same,AC50,[6],32.4 µM (active) [middle of 4 runs]
same,outcome,[6],inactive
same,outcome,[7],inactive
same,outcome,[8],inactive
same,outcome,[9],inactive
same,outcome,[10],inactive
same,outcome,[11],inactive
same,outcome,[12],inactive
same,outcome,[13],inactive
same,outcome,[14],inactive
same,outcome,[15],inactive
same,outcome,[18],inactive
same,outcome,[19],inactive
COc1cnc(OC)n2nc(NS(=O)(=O)c3c(OCC(F)F)cccc3C(F)(F)F)nc12,outcome,[1],inactive
same,outcome,[2],inactive
same,AC50,[3],22 µM (active) and 16.4 µM (active)
same,outcome,[16],inactive
same,outcome,[17],inactive
same,outcome,[4],inactive
same,outcome,[5],inactive
same,outcome,[6],inactive
same,outcome,[7],inactive
same,outcome,[8],inactive
same,outcome,[9],inactive
same,outcome,[10],inactive
same,outcome,[11],inactive
same,outcome,[12],inactive
same,outcome,[13],inactive
same,outcome,[14],inactive
same,outcome,[15],inactive
same,outcome,[18],inactive
CCOc1cc(Oc2ccc(C(F)(F)F)cc2Cl)ccc1[N+](=O)[O-],outcome,[1],inactive
same,outcome,[2],inactive
same,AC50,[3],8.64 µM (active)
same,AC50,[16],13.7 µM (active)
same,AC50,[17],29.8 µM (active)
same,outcome,[4],inactive
same,outcome,[5],inactive
same,outcome,[6],inactive
same,outcome,[7],inactive
same,outcome,[8],inactive
same,outcome,[9],inactive
same,outcome,[10],inactive
same,outcome,[11],inactive
same,outcome,[12],inactive
same,outcome,[13],inactive
same,AC50,[14],13.1 µM (active)
COc1ccc(C(c2ccc(OC)cc2)C(Cl)(Cl)Cl)cc1,outcome,[1],inactive
same,outcome,[2],inactive
same,AC50,[3],4.17 µM (active) [middle of 4 runs]
same,outcome,[3],inactive
same,outcome,[16],inactive
same,outcome,[17],inactive
same,outcome,[4],inactive
same,AC50,[5],24.4 µM (active) and 38.1 µM (active)
same,outcome,[5],inactive
same,outcome,[6],inactive
same,outcome,[7],inactive
same,outcome,[8],inactive
same,outcome,[9],inactive
same,outcome,[10],inactive
same,outcome,[11],inactive
same,AC50,[20],4.94 µM (active) and 16.3 µM (active) and 11.9 µM (active)
same,outcome,[20],inactive
same,outcome,[12],inactive
same,AC50,[13],1.53 µM (active) [middle of 4 runs]
same,outcome,[13],inactive
same,AC50,[14],28.3 µM (active)
same,outcome,[14],inactive
same,outcome,[15],inactive
same,outcome,[18],inactive
same,outcome,[19],inactive
